Several values for one entry are separate records, joined by “and”; a condition that tells them apart may be missing. Equal entries are not always repeated. Inconclusive results are not listed. Activity calls are given as the source filed them. Calls follow the shape of the dose curve; as a rule, active = well fitted curve in the direction sought with a large enough effect; inconclusive = small, poorly fitted or top-dose-only effect, or another doubt; inactive = no such curve, though single readings can be large or run the other way. Where a SMILES comes first, the peptide text is derived from it. Bridges are numbered along the chain shown (N, C = ends). [ ]: non-standard residue; d: D form. The star is where a group is joined. X2 = CC[C@H](C)CCCCC(=O)*; Dab = NCC[C@H](N)C(=O)O
Experiment: qHTS Assay for Identifying Gametocytocidal Compounds (AID 743244);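 also: actives lower the fluorescent signal which means gametocytes are killed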
Conditions: P. falciparum 3D7 stage III-V gametocytes, alamarBlue, 72 h; max response: active compounds read low
Excerpt: Malaria cases and deaths have dropped 50% in 29 countries since 2000 due to the combined effects of long-lasting insecticidal bednets, indoor residual spraying, and artemisinin-based combination therapies (ACTs). This success has raised hopes for malaria eradication and consequently stimulated interest in developing new reagents that block gametocyte transmission such as novel and safe gametocytocidal drugs. However, previous drug development efforts have focused primarily on the asexual parasites that cause symptoms, but not malaria transmission. Consequently, patients can remain infectious for weeks after the clearance of asexual parasites and clinical symptoms. To be transmitted from person to person via a mosquito, the parasites must switch from asexual to sexual development and produce male and female gametocytes. Malaria gametocytes consist of five stages (I, II, III, IV and V). The late stage gametocytes (III, IV and V) are difficult to be cultured in vitro and the long lifespan of mature gametocytes allows them being transmitted from host to mosquitoes unless they are completely eliminated by gametocytocidal agents. To identify gametocytocidal compounds which are capable of killing late stage P. falciparum gametocytes, a high throughput gametocyte viability assay was employed. This assay uses oxidoreduction indicator, alamarBlue, as a general measure of metabolic activity of gametocytes. Within live cells, the nonfluorescent resazurin is reduced to resorufin, a bright red fluorescence dye. Fluorescence decreases upon treatment of gametocytocidal compounds. P. falciparum gametocyte (3D7 strain) was used in this study.
The 1536-well gametocycidal viability assay was based on the previous method of Tanaka et al. Stage III-V gametocytes were tested against three compound libraries, including 4265 compounds from NCGC pharmaceutical collection, 400 from Malaria Box library, and 550 from an internal collection of kinase inhibitors. Briefly, 2.5 ul/well incomplete medium was dispensed into each well of 1,536-well plates using the Multidrop Combi followed by 23 nl compound transferring using the NX-TR Pintool (WAKO Scientific Solutions, San Diego, CA). Then, 2.5 ul/well of gametocytes was dispensed with a seeding density of 20,000 cells/well using the Multidrop Combi. The assay plates were incubated for 72 h at 37C with 5% CO2. After addition of 5 ul/well of 2X AlamarBlue dye (Life Technologies, cat. no. DAL1100), the plates were incubated for 24 h at 37C with 5% CO2 and then were read in a fluorescence detection mode (Ex = 525 nm, Em = 598 nm) on a ViewLux plate reader (PerkinElmer).
% is scaled to controls: 0 for no effect and ±100 for the full control effect.

Row | SMILES | max response
1 | COC(=O)[C@H]1[C@H]2C[C@@H]3c4[nH]c5cc(OC)ccc5c4CCN3C[C@H]2C[C@H](OC)[C@@H]1OC | 15% (inactive)
2 | C=CCCCCCCCCC(=O)OC | 16.7% (inactive)
3 | Nc1ncnc2c1ncn2[C@H]1CC[C@@H](CO)O1 | -3.96% (inactive)
4 | O=C(CCCN1CCC(C(=O)c2ccc(F)cc2)CC1)c1ccc(F)cc1 | 18.4% (inactive)
5 | NC(Cc1ccccc1)C(=O)O (stereo not given) | 3.95% (inactive)
6 | O=C(O)CC/C=C\CC[C@@H]1[C@@H](N2CCCCC2)[C@@H](O)C[C@@H]1OCc1ccc(-c2ccccc2)cc1 | -9.09% (inactive)
7 | COc1cc(C)c(/C=C/C(C)=C/C=C/C(C)=C/C(=O)O)c(C)c1C | 1.95% (inactive)
8 | O=C(CCCN1CCN2CCCC2C1)c1ccc(F)cc1 (stereo not given) | 7.46% (inactive)
9 | O.O.O.O.O.O.O.O=S(=O)([O-])[O-].[Co+2] | 0.797% (inactive)
10 | OC[C@@H](O)C(O)[C@H](O)CO | 3.78% (inactive)
11 | Cc1cccc(C)c1Nc1ncccc1C(=O)O | 11.3% (inactive)
12 | CCCCC/C=C\C/C=C\C/C=C\CCCCC(=O)O | 14.9% (inactive)
13 | O=C1N=C2SCCN2C(=O)C1Cc1ccc(Cl)cc1 (stereo not given) | -5.09% (inactive)
14 | CC[C@H](C)CCCCC(=O)N[C@@H](CCN)C(=O)N[C@H](C(=O)N[C@@H](CCN)C(=O)N[C@H]1CCNC(=O)[C@@H]([C@H](C)O)NC(=O)[C@H](CCN)NC(=O)[C@H](CCN)NC(=O)[C@H](CC(C)C)NC(=O)[C@@H](CC(C)C)NC(=O)[C@H](CCN)NC1=O)[C@@H](C)O (X2-[Dab]T[Dab][Dab][Dab][dL]L[Dab][Dab][dT]; lactam 4-C) | -2.93% (inactive)
15 | NC(=O)[C@H]1O[C@@H](O)[C@H](O)[C@@H](O)[C@@H]1O | -1.37% (inactive)
16 | CC1(O)CCC(C(C)(C)O)CC1 (stereo not given) | 5.51% (inactive)
17 | C[C@@](Cc1ccc(O)c(O)c1)(NN)C(=O)O | -3.47% (inactive)
18 | CC(=O)O[C@@H]1CC2CCC1(C)C2(C)C (stereo not given in full) | 7.45% (inactive)
19 | C[C@]12CC[C@@H]3c4ccc(O)cc4CC[C@H]3[C@@H]1CC[C@@H]2OP(=O)(O)O | -0.293% (inactive)
20 | COc1ccc(C(=O)CCC(=O)O)c2ccccc12 | -11.7% (inactive)

Row | SMILES | max response
21 | CC(CN1c2ccccc2Sc2cccnc21)N(C)C (stereo not given) | 4.99% (inactive)
22 | CC(=O)OCC(=O)[C@@]1(O)CC[C@H]2[C@@H]3CCC4=CC(=O)CC[C@]4(C)C3=CC[C@@]21C | -8.18% (inactive)
23 | Cc1cc(C(=O)NCCc2ccc(S(=O)(=O)NC(=O)NN3CCCCCC3)cc2)no1 | 4.46% (inactive)
24 | C[C@H](NCCc1ccc(O)cc1)[C@H](O)c1ccc(O)cc1 | 10.2% (inactive)
25 | CO/N=C(/C(=O)N[C@@H]1C(=O)N2C(C(=O)O)=C(COC(N)=O)CS[C@H]12)c1ccco1 | -11% (inactive) and 13.4% (inactive)
26 | Nc1nc(/C(=C/CC(=O)O)C(=O)N[C@@H]2C(=O)N3C(C(=O)O)=CCS[C@H]23)cs1 | -2.9% (inactive)
27 | NC(=O)C1c2ccccc2CCc2ccccc21 | -4.56% (inactive)
28 | CC(C)N1CCN(c2ccc(OC[C@H]3CO[C@](Cn4cncn4)(c4ccc(Cl)cc4Cl)O3)cc2)CC1 | 3.43% (inactive)
29 | CCC(O)c1ccccc1 (stereo not given) | 11% (inactive)
30 | S=C=Nc1ccc(N=C=S)cc1 | -17.1% (inactive)
31 | COc1cc(S(C)=O)ccc1-c1nc2ncccc2[nH]1 (stereo not given) | 11.9% (inactive)
32 | CCN1C(=O)NC(c2ccccc2)C1=O (stereo not given) | 13.2% (inactive)
33 | COc1ccc2c(=O)c(C)c(-c3ccccc3)oc2c1CN(C)C | 1.87% (inactive)
34 | CN1CCC(OC(=O)C(Oc2ccc(Cl)cc2)Oc2ccc(Cl)cc2)CC1 | 32.5% (inactive)
35 | C[C@H](CCCC(C)(C)O)[C@H]1CC[C@H]2[C@@H]3CC=C4C[C@@H](O)CC[C@]4(C)[C@H]3CC[C@]12C | -7.2% (inactive)
36 | Cn1nnnc1SCC1=C(C(=O)O)N2C(=O)[C@@H](NC(=O)[C@H](O)c3ccccc3)[C@H]2SC1 | -1.19% (inactive)
37 | CCCCCCCCCCCCCCCCCCCCCC(=O)Nc1ccn([C@@H]2O[C@H](CO)[C@@H](O)[C@@H]2O)c(=O)n1 | -10.3% (inactive)
38 | CC1=CC(=O)NS(=O)(=O)O1 | -2.22% (inactive)
39 | CCCCC(CC)COS(=O)(=O)O (stereo not given) | -3.23% (inactive)
40 | NC(N)=O | 2.55% (inactive)

From PubChem BioAssay (NCATS)
